# Results reported in article PMC4336329 (PLoS ONE, 2015).
# Among all 310,000 compounds or so, about 14,000 (4.5%) showed an effect of 50% or more. The effect is printed as a negative number. This is one part of a sample in which strong results are shown more often than they occur.
# Biological target: human ether-à-go-go-related gene (hERG) potassium channel (human, UniProt Q12809)
# Assay: primary screen, population patch clamp on CHO cells stably expressing hERG; higher = less effect of the substance
# 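Also: peak tail current of the secondary pulse compared with the same well before compound.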
# Chain of human ether-à-go-go-related gene (hERG) potassium channel (Q12809 whole entry, looked up): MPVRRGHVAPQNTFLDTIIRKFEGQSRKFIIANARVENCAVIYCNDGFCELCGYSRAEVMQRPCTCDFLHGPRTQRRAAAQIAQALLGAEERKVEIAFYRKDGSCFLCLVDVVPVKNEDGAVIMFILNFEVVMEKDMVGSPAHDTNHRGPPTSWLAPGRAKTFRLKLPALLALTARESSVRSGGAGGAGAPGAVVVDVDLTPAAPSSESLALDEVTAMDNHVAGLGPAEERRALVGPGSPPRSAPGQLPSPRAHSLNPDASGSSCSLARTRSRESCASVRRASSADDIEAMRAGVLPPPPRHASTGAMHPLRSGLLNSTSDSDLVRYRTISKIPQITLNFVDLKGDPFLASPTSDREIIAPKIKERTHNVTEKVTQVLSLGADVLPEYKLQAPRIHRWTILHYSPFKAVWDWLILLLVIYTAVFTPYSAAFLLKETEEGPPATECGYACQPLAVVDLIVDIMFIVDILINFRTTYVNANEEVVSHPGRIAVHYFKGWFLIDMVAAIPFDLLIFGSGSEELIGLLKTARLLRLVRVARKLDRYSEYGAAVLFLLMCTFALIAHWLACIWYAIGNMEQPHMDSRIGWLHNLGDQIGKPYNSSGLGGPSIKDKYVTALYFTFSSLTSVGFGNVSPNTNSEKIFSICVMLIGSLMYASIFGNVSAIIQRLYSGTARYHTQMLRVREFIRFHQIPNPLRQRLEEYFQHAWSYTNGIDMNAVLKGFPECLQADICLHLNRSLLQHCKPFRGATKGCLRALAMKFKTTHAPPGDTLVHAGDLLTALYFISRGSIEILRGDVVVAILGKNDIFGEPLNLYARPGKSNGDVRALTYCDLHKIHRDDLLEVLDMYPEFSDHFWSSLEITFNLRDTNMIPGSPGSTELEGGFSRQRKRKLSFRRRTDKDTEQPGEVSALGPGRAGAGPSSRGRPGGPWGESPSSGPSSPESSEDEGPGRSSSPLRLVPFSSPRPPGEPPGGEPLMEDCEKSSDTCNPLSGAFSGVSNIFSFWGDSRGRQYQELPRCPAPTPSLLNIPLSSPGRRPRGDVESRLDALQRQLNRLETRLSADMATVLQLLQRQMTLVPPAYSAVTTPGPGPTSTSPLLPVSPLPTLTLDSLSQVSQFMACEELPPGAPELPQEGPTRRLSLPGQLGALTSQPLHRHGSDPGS
row,Compound,"hERG current change (%, negative = inhibition) at 10uM [%]"
1,CC(C)CC(COCc1ccc(Cl)cc1)N1CCN(C(=O)c2cccc(C(F)(F)F)c2)CCC1=O (centres unmarked),-38.1
2,CC(/C=N/NC(=O)c1ccccc1F)=C\c1ccccc1,12.7
3,Cc1cc(OCc2cc(C(=O)N(C)CC3CCOCC3)no2)cc(C)c1Cl,-69
4,S=C(Nc1ccc(Cl)cc1)NC1CC2CCCC(C1)N2C1CC1 (centres unmarked),-32.9
5,OCC1CCCN(C2CCN(Cc3nc(Cc4cccc(C(F)(F)F)c4)no3)CC2)C1 (centres unmarked),-74.1
6,CCOC(C[n+]1c(-c2ccccc2)cc(C)cc1-c1ccccc1)OCC.[O-][Cl+3]([O-])([O-])[O-],3.9
7,O=C(CC(c1ccccc1)c1cc(Cl)ccc1O)N1CCCC1 (centres unmarked),-17.5
8,Cc1ccc(S(=O)(=O)c2cc3c(=O)n4ccccc4nc3n(CCc3ccccc3)c2=N)cc1,5.39
9,CN1CCN(C(=O)CSc2nc(-c3ccco3)cc(C(F)(F)F)n2)CC1,15.3
10,COCCCNC(=O)C1CCN(S(=O)(=O)N(CC(C)C)CC(C)C)CC1,13.4
11,Cc1cccc(-n2cc(CNCCc3nc(C)cc(C)n3)c(-c3cccc(F)c3)n2)c1,-67.9
12,Cc1nn(-c2cc(N3CCCCCC3)ccc2[N+](=O)[O-])c(=O)c2ccccc12,6.02
13,CC(C)c1ccc(NC(=O)c2cc3c(=O)n(C)c4ccccc4c3n2C)cc1,6.96
14,COc1cccc(C2CC(c3ccccc3)Nc3nc(N)nn32)c1 (centres unmarked),-7.93
15,O=C(CN1CCN(Cc2ccccc2)CC1)NCc1ccc(Cl)cc1,-61.1
16,O=C(NCC1CCN(Cc2ccccc2F)CC1)Nc1cccc(Br)c1,-43.2

row,Compound,"hERG current change (%, negative = inhibition) at 10uM [%]"
1,O=C(COC(=O)c1cccnc1Cl)NCC1CCCO1 (centres unmarked),10.8
2,Cc1cc(C)cc(N(C(=O)CNC(=O)c2ccco2)C(C(=O)NC2CCCCC2)c2ccncc2)c1 (centres unmarked),-10
3,N=c1c(C(=O)NCC2CCCO2)cc2c(=O)n3ccccc3nc2n1C1CCCCC1 (centres unmarked),-77.3
4,O/N=C/c1ccccc1OCc1ccc(Cl)cc1,5.5
5,COc1cc(-c2nc3cnccn3c2Nc2ccccc2)ccc1O,-0.787
6,CC(C)CN(C(=O)COC(=O)c1c2c(nc3ccccc13)CCC2)c1c(N)n(Cc2ccccc2)c(=O)[nH]c1=O,4.06
7,Cc1cc(/C(=N/O)C(C)(C)NO)ccc1Cl,5.73
8,O=C(c1cccc(C(=O)N2CCN(c3ccccc3)CC2)c1)N1CCN(c2ccccc2)CC1,-41.7
9,O=C(COc1ncnc2cc([N+](=O)[O-])ccc12)NC1CCCCC1,-2.76
10,Nc1cc(=O)[nH]c(N2CCN(c3ccccc3)CC2)n1,24.2
11,Cc1cc(C)c(OCCN2CC(C)OC(C)C2)c(Br)c1.O=C(O)C(=O)O (centres unmarked),-17.5
12,Cc1ccc(S(=O)(=O)Nc2cc(-c3ccccc3)nn2C)cc1Cl,12.2
13,O=C(O)c1cccc(N2C(=O)Nc3ccccc3N2O)c1,10.2
14,NC(=O)CC(NC(=O)c1ccccc1)c1ccc(NCC2CC2)c([N+](=O)[O-])c1 (centres unmarked),-35.3
15,NC(=O)c1ccc(NC(=O)COC(=O)C(Cc2ccccc2)NC(=O)c2ccccc2)cc1 (centres unmarked),-53
16,Cc1cc(-n2c(C)cc(C(=O)COc3ccccc3[N+](=O)[O-])c2C)no1,-4.91
